According to PubChem BioAssay AID1851 (National Center for Advancing Translational Sciences (NCATS), 2009):
About 2,600 (16%) of roughly 16,000 compounds were called active. Another 20% or so got no clear call; they are omitted. Not all results are given here. A number with no mark means an inactive call. Calls come from the whole dose curve; as a rule, active = well fitted curve in the direction sought with a large enough effect; inconclusive = small, poorly fitted or top-dose-only effect, or effect the other way; inactive = no such curve, though single readings can be large or run the other way.

Each molecule was assayed against Cytochrome P450 2D6 (Homo sapiens) (UniProt P10635) (assay: Cytochrome panel assay with activity outcomes). Details: recombinant CYP, pro-luciferin dealkylation, luminescence, p450-cyp2d6; series mostly up to 57.1 µM; activity, negative = inhibition: at the top concentration.
Sequence of Cytochrome P450 2D6 (Homo sapiens) (P10635 whole entry, looked up): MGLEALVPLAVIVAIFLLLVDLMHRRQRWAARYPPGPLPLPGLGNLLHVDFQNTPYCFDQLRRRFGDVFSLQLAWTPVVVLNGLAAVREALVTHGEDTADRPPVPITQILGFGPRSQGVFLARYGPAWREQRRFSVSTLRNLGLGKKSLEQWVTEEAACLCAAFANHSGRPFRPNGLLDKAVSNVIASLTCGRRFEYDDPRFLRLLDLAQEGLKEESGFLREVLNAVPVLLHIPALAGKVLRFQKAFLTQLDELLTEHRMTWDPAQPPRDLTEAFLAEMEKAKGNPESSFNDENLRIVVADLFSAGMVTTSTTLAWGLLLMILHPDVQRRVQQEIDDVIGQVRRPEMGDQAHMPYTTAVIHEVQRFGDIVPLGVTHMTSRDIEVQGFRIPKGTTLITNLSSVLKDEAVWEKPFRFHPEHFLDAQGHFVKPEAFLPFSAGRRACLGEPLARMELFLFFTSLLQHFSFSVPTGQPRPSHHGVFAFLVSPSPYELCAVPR
% is set by controls: 0 for no effect and ±100 for the full control effect.

| SMILES | activity, negative = inhibition | AC50 |
| --- | --- | --- |
| COc1ccccc1CNc1ccnc(-c2cccc(C#N)c2)n1 |  | 25.1 µM (active) |
| CCOC(=O)N1CCC(NS(=O)(=O)c2ccc3c(c2)C(C)(C)C(=O)N3C)CC1 | 27.5% |  |
| CN(C(=O)c1c(O)c2ccccc2n(C)c1=O)c1ccccc1 | -7.86% |  |
| O=C(CCNC(=O)c1ccccc1)OCN1C(=O)c2ccccc2C1=O | 4.05% |  |
| O=C(O)c1ccccc1N/N=C\c1ccnc2ccccc12 | -29.2% |  |
| CN(C)Cc1ccccc1-c1cc(N(C)C)ncn1 |  | 1.26 µM (active) |
| Cc1ccc(C(=O)Nc2ccc(Cc3ccncc3)cc2)cc1[N+](=O)[O-] |  | 1.41 µM (active) |
| Cc1ccccc1NC(=O)c1ccc(N/N=C/c2ccccc2O)c([N+](=O)[O-])c1 | 7.35% |  |
| CC1CN(C(=S)NC(=O)c2ccc([N+](=O)[O-])cc2)CC(C)O1 (centres undefined) | -6% |  |
| CCCCCCCCCCCCCCSCC(=O)O | 13.5% |  |
| N[C@@H]1[C@@H]2[C@@H]3C[C@H]4N(CC[C@@]14C(=O)C(=O)O)CC3=CCO[C@@H]2CC(=O)O | -4.74% [at 11.4 µM] |  |
| C(/C=C\c1ccccc1)=Nc1ccc2c(c1)Cc1ccccc1-2 | -10.4% [at 11.4 µM] |  |
| O=C(NCC(c1cccs1)N1CCOCC1)c1ccco1 (centres undefined) | -12.5% |  |
| Cc1[nH]c(=O)c(C(=O)/C=C/c2ccccc2F)c2c1CCCC2 | -24.7% |  |
| CN1CCc2nc(N)nc(-c3nc(N)nc4c3CN(C)CC4)c2C1 | 8.94% [at 11.4 µM] |  |
| COc1ccc(-c2nc(N)c3ncn([C@H]4O[C@@H](CO)[C@@H](O)[C@@H]4O)c3n2)cc1 | 1.32% [at 11.4 µM] |  |
| N[C@H](C(=O)O)[C@H](OCc1ccccc1)C(=O)O |  | 7.94 µM (active) |
| O=C(N/N=C/c1ccc(Br)s1)c1ccccc1[N+](=O)[O-] | -16.7% |  |
| CC1(C)CC2(CC(C)(C(=O)CSc3nc4ccccc4s3)OC2=O)C(=O)O1 (centres undefined) | -16.7% |  |
| Cc1c(Cl)c([N+](=O)[O-])nn1CC(=O)Nc1c(C)n(C)n(-c2ccccc2)c1=O | -0.891% |  |
| C/C(CC/C(C)=N/O)=N/O | 8.85% [at 11.4 µM] |  |
| CN1CCC(=NNC(=O)CSCc2ccccc2)CC1 | -21.6% |  |
| Fc1ccc(Nc2nc(-c3ccoc3)nc3ccccc23)cc1 | -18.4% |  |
| COc1cc2c(cc1OC)C(C(=O)N1CCOCC1)C(c1cccs1)N(C)C2=O (centres undefined) | 10.7% |  |

| SMILES | activity, negative = inhibition | AC50 |
| --- | --- | --- |
| O=C(O)c1ccccc1-c1ccccc1C(=O)Nc1ccc2c(c1)Cc1ccccc1-2 | 8.94% [at 11.4 µM] |  |
| COc1ccc(NC(=O)N2CC[C@@]3(CCCN(C(=O)c4ccc(OC)cc4)C3)C2)cc1 | 12.9% |  |
| O=C(c1ccco1)N(CCC(c1ccccc1)c1ccco1)Cc1ccco1 (centres undefined) | -23.7% |  |
| CC(=O)Nc1ccc(S(=O)(=O)NCCc2ccc(F)cc2)cc1 |  | 15.8 µM (active) |
| Cc1ccnc(NS(=O)(=O)c2ccc(N=[N+]=[N-])cc2)n1 | 10.7% [at 11.4 µM] |  |
| COc1cc(CC(=O)OC2CCOC2=O)cc(OC)c1OC (centres undefined) | 2.51% |  |
| COc1ccc(-c2nc(C(=O)N3CCN(C)CC3)sc2-c2ccc(OC)cc2)cc1 | -10.4% |  |
| COc1ccc([N+](=O)[O-])cc1COc1ccc2c(-c3ccccc3)cc(=O)oc2c1 | -23.6% |  |
| O=S(=O)(c1ccccc1)N1CCC2(CCN(C(c3ccccc3)c3ccccc3)CC2)CC1 | -11.1% |  |
| COc1cccc(-c2nccc(N(C)Cc3ccco3)n2)c1 |  | 1.26 µM (active) |
| CSc1nc(-c2ccc(C)cc2)nc(C(Cl)Cl)n1 | -0.974% |  |
| N#[N+]c1ccc(Nc2ccccc2)cc1 | 7.95% [at 11.4 µM] |  |
| COc1cc2c(cc1OC)-c1cc(NCc3ccccn3)nc(=O)n1CC2 | -23.8% |  |
| C[N+]1(C)CCc2cc3c(cc2[C@@H]1[C@@H]1C(=O)Oc2c1ccc1c2OCO1)OCO3 |  | 12.6 µM (active) |
| NNC(=O)[C@@H](O)[C@H](O)[C@H](O)CO | 17.4% [at 11.4 µM] |  |
| S=C(CSc1ccccc1)Nc1cccc2ccccc12 | -5.75% [at 11.4 µM] |  |
| COc1cc(NC(=S)NC(=O)c2c(OC)cccc2OC)ccc1NC(=O)c1cccs1 | -8.39% |  |
| CS(=O)(=O)Nc1cccc(-c2ccc3ncnc(NCCN4CCOCC4)c3c2)c1 | -8.45% |  |
| Nc1nc(SCc2ccccc2)c2ncn(Cc3ccccc3)c2n1 | 9.39% [at 11.4 µM] |  |
| CNc1ccnc(-c2ccccc2C)n1 | -4.81% |  |
| Cn1ncc(C#N)c1/N=C/N1CCCCCC1 | 3.27% |  |
| Cc1ccc(OC(=O)c2cccc(C(=O)Oc3ccc(C)cc3)n2)cc1 | 8.06% |  |
| Cc1noc(C)c1-c1cncnc1NCc1ccccc1 | 0.449% |  |
| CC(C)(C)C(=O)N1CCC(O)(CS(=O)(=O)Cc2ccc(Cl)cc2)CC1 | -2.72% |  |

| SMILES | activity, negative = inhibition | AC50 |
| --- | --- | --- |
| Cc1cc([N+](=O)[O-])nn1Cc1ccccc1F | -8.89% |  |
| O=C(NCc1nc2ccccc2[nH]1)[C@H]1C[C@@H]1[C@H](NP(=O)(c1ccccc1)c1ccccc1)c1ccccc1 | -9.56% |  |
| N/C(=N\OC(=O)c1cc(-c2ccccc2)nc2ccccc12)c1ccc(Cl)cc1 | -8.2% |  |
| O=C(CSc1n[nH]c(-c2ccccc2O)n1)N1CCCc2ccccc21 |  | 25.1 µM (active) |
| COc1ccccc1-c1cc(N(C)Cc2ccco2)ncn1 |  | 12.6 µM (active) |
| CCOc1ccc(N2C(=O)/C(=C/c3cc(OC)c(OC)c(OC)c3)N(CC(=O)OC)C2=S)cc1 | -3.36% |  |
| Cc1cccc(NC(=S)N/N=C/c2ccc([N+](=O)[O-])s2)c1 | -9.95% |  |
| N#Cc1cccc(-c2nccc(NCc3cccnc3)n2)c1 | -0.221% |  |
| CN1CCN(S(=O)(=O)c2cc([N+](=O)[O-])ccc2N2CCCCCC2)CC1 | -22.5% |  |
| O=C1NCCCC1C(=O)Nc1ccccc1C(F)(F)F (centres undefined) | -13.4% |  |
| COc1ccccc1/C=C/C=N/N1CCN(Cc2cccc3ccccc23)CC1 |  | 7.94 µM (active) |
| Cc1ccccc1C(=O)N1CCN(c2ccc([N+](=O)[O-])c(N3CCOCC3)c2)CC1 | -1% |  |
| NCCCCN | 0.962% |  |
| COc1cc(/C=N\Nc2ccc([N+](=O)[O-])cc2)ccc1OCC(=O)Nc1ccc(C)c(C)c1 | -6.34% |  |
| CCN1C(=O)[C@H]2[C@H]3[C@H](O)[C@H](O)C/C(=N/OCC[C@H]4C=C[C@H](OC(C)=O)[C@@H](COC(C)=O)O4)[C@@H]3CC[C@@H]2C1=O | -11.1% [at 11.4 µM] |  |
| O=C(O)c1ccccc1Nc1ccccc1 | -2.44% |  |
| O=C(/C=C\c1ccc(O)c(O)c1)O[C@@H](Cc1ccc(O)c(O)c1)C(=O)O | 7.2% |  |
| O=C(Nc1cccnc1)C1COc2ccccc2O1 (centres undefined) | -8.2% |  |
| COc1ccccc1CN1CCC2(CC1)CCN(S(=O)(=O)c1ccccc1)CC2 |  | 0.158 µM (active) |
| O=C1OCCC=C1[C@@H](O)CCc1ccccc1 | -2.43% [at 11.4 µM] |  |
| O=C(O)C[C@H]1OCC=C2C[N@@+]3([O-])CC[C@]45c6ccccc6N[C@@H]4[C@@H]1[C@H]2C[C@H]53 | 9.02% [at 11.4 µM] |  |
| O=C(O)c1cc(-c2ccc3cc4c(cc3c2)OCO4)nc2ccccc12 | -6.77% [at 11.4 µM] |  |
| C[C@H](NC(=O)c1ccc(Cl)c(Cl)c1)c1ccc(-c2ccccc2)cc1 | -1.17% [at 11.4 µM] |  |
| COC(=O)c1[nH]c2ccc(Br)cc2c1NC(=O)CN1CCN(C2CCCCC2)CC1 |  | 1 µM (active) |

| SMILES | activity, negative = inhibition | AC50 |
| --- | --- | --- |
| CCc1cc2c(nc1CC)CCN(CC/C(C)=N/OCC[C@@H]1C=C[C@H](OC(C)=O)[C@H](COC(C)=O)O1)C2 | -5.93% [at 11.4 µM] |  |
| Cc1cc(=O)c2cc(Cl)ccc2[nH]1 | -6.42% |  |
| COC(=O)c1ccc(N2CCN(CC(=O)c3ccc(-c4ccccc4)cc3)CC2)c([N+](=O)[O-])c1 |  | 12.6 µM (active) |
| COc1ccc(S(=O)(=O)n2ccc(-c3cnc(-c4ccccc4)s3)n2)cc1 | -30% |  |
| Cc1cc(C)c(C#N)c(OCC(=O)c2ccc(Br)cc2)n1 | -21.2% |  |
| COc1ccc(NC(=O)N2CC[C@@]3(CCCN(S(C)(=O)=O)C3)C2)cc1 | 20.3% |  |
| CC(C)=CCC/C(C)=C/CO/N=C1/C[C@@H](O)[C@@H](O)[C@@H]2[C@@H]3C(=O)N(Cc4ccc5c(c4)OCO5)C(=O)[C@H]3CC[C@H]12 | -10.1% [at 11.4 µM] |  |
| CCSc1nnc(-c2ccc(Cl)cc2)c2ccccc12 | -23% |  |
| COc1ccc(C)cc1NC(=O)c1cc2cc3ccc(C)cc3nc2o1 | 7.98% |  |
| COCCNC(=O)CSc1nc2cc(OC)c(OC)cc2c(=O)n1Cc1ccco1 | -20.3% |  |
| Cc1nc2cnc(N(C)C)nc2n(C)c1=O | -12.7% |  |
| C#CCCCO/N=C1/C[C@@H](O)[C@@H](O)[C@@H]2[C@@H]3C(=O)N(CC)C(=O)[C@H]3CC[C@@H]12 | -16.9% [at 11.4 µM] |  |
| Cc1[nH]c2c(C)ccc(C)c2c1CC(=O)O | -12.2% [at 11.4 µM] |  |
| C=C(C)C1Cc2nc(N)nc(C)c2C1 (centres undefined) | 4.24% |  |
| Cc1noc(C)c1-c1ccc2ncnc(NCc3cccs3)c2c1 |  | 20 µM (active) |
| CCOC(=O)C1=C(CSc2nc3ccccc3s2)NC(=O)NC1c1cc(C)ccc1C (centres undefined) | -7.88% |  |
| O=C(NCc1ccccc1)c1onc(CSc2ccc(F)cc2)c1C(=O)NCCCN1CCOCC1 |  | 10 µM (active) |
| CC(=O)NC(C)C(c1cccs1)N1CCN(c2ccccc2)CC1 (centres undefined) | -28% |  |
| COc1ccccc1-c1cc(-n2ccnc2)ncn1 |  | 12.6 µM (active) |
| CCc1ccc(N(C(=O)c2csnn2)C(C(=O)NC(C)(C)C)c2ccncc2)cc1 (centres undefined) | -26.1% |  |
| Cn1c(Cc2cccc3ccccc23)nnc1SCC(=O)N1CCN(c2ccccc2)CC1 | -4.52% |  |
| Cn1c(CCC(=O)Nc2ccc(N3CCOCC3)cc2)nc(=O)c2ccccc21 | -12.1% |  |
